Screening data (PubChem)
Sampled rows, rich in hits. Any-hit rate of the full collection: about 1.8%.
Vc quorum ag = induces V. cholerae light production without autoinducers | hit rate 0.16% among 350,000 | V. cholerae BH1578 lux reporter, luminescence, 6 h | activation, % at 18.7 µM; in the data active means activation mostly above about 9.7%, no sharp cut-off
PrPC TRFRET = reduces human prion protein on the cell surface; P04156; cell surface PrPC, TR-FRET read-out; inhibition, % at 13.8 µM; hit rate 0.43% among 370,000; in the data active means inhibition above about 24%
VHR inh abs = inhibitors of human VHR1 phosphatase (DUSP3); P51452; recombinant VHR phosphatase, pNPP absorbance; inhibition, % at 13.3 µM; hit rate 0.52% among 290,000; in the data active means inhibition above about 50%
Y pestis TopoI = blocks Yersinia pestis topoisomerase I activity; Y. pestis Topo-I cleavage product accumulation, plate reader; activity, % at 10 µM; hit rate 0.064% among 360,000; in the data active means activity above about 50%, passing the limit was not always enough
MazF activator = increases E. coli MazEF RNase cleavage of RNA; activation, % at 20 µM; FAM/BHQ RNA-DNA oligo cleavage fluorescence, 5 h; hit rate 0.32% among 350,000; P0AE70; AID 504720; in the data active means activation above about 50%
CCHFV vOTU inh = CCHFV vOTU protease inhibition; AID 651958; hit rate 0.55% among 370,000; Pep-AMC fluorescence; inhibition, % at 11.5 µM; in the data active means inhibition above about 30%
PrPC confirm = cell surface PrPC inhibition, TR-FRET confirmation | inhibition, % at 13.8 µM | AID 743200 | hit rate 65% among 1,500 | shares compounds with PrPC TRFRET | cell surface PrPC level; in the data active means inhibition above about 25%
LD9 cytotox = counter-screen for PrPc inhibitors: cytotoxicity in LD9 cells; shares compounds with PrPC TRFRET; hit rate 29% among 1,500; inhibition, % at 13.8 µM; luminescence viability; in the data active means inhibition above about 9.5%
Hits are given with their value.

CC(=O)Nc1ccc(S(=O)(=O)NCC2CCC(C(=O)NCCCN(C)Cc3ccccc3)CC2)cc1 (centres undefined) was read as Vc quorum ag inactive, PrPC TRFRET inactive, VHR inh abs inactive, Y pestis TopoI inactive, MazF activator inactive and CCHFV vOTU inh inactive.
For C=C1C(=O)O[C@@H]2C[C@@H](C)[C@@H]3C=CC(=O)[C@@]3(C)[C@@H](O)[C@H]12 the results were Vc quorum ag inactive, PrPC TRFRET 95.1, VHR inh abs inactive, Y pestis TopoI inactive, MazF activator inactive, CCHFV vOTU inh inactive, PrPC confirm 99.7 and LD9 cytotox 58.1.
`CC(C)[C@H](NC(=O)OC(C)(C)C)c1nnc(S(=O)(=O)Cc2c(F)cccc2Cl)o1` gave Vc quorum ag inactive, PrPC TRFRET 30.5, VHR inh abs inactive, Y pestis TopoI inactive, MazF activator inactive, CCHFV vOTU inh inactive, PrPC confirm 27.7 and LD9 cytotox 65.6.
For Clc1cccc(Cc2c(-c3ccco3)nc3ccc(Br)cn23)c1 the results were PrPC TRFRET 42, CCHFV vOTU inh inactive, PrPC confirm 51 and LD9 cytotox inactive.
`c1ccc([C@@H]2CO2)cc1` gave Vc quorum ag inactive, Y pestis TopoI inactive and MazF activator inactive.
CCOC(=O)c1cnc2cc(-c3ccc(C)cc3)nn2c1-c1ccccc1 was read as Vc quorum ag inactive, PrPC TRFRET inactive, VHR inh abs inactive, Y pestis TopoI inactive, MazF activator inactive and CCHFV vOTU inh inactive.
COc1cc2nc3n(c(=O)c2cc1OC)-c1cc2ccccc2cc1C(=O)NC3CC(C)C (centres undefined) was read as Vc quorum ag inactive, PrPC TRFRET inactive, Y pestis TopoI inactive, MazF activator inactive and CCHFV vOTU inh inactive.
`NC(=O)C1=C[C@@H](c2coc3ccccc3c2=O)C[C@@H](OCc2ccc(CO)cc2)O1` gave Vc quorum ag inactive, PrPC TRFRET 40, VHR inh abs inactive, Y pestis TopoI inactive, MazF activator inactive, CCHFV vOTU inh inactive, PrPC confirm 31 and LD9 cytotox inactive.
For O=C(CC1SC(=O)N(Cc2ccccc2Cl)C1=O)Nc1nccs1 (centres undefined) the results were Vc quorum ag inactive, PrPC TRFRET inactive, VHR inh abs inactive, Y pestis TopoI inactive, MazF activator inactive and CCHFV vOTU inh inactive.
`C=C(C)C(=O)Nc1cccc(C2=NOC3(C2)C[C@@H](C(N)=O)N(C(=O)[C@H]2CCC(=O)N2)C3)c1` (some centres undefined) gave Vc quorum ag inactive, PrPC TRFRET 50, VHR inh abs inactive, Y pestis TopoI inactive, MazF activator inactive, CCHFV vOTU inh inactive, PrPC confirm 38 and LD9 cytotox inactive.
Screening CC(=NNc1nc2ccccc2o1)c1cc2ccccc2cn1 returned Vc quorum ag inactive, PrPC TRFRET 27.3, Y pestis TopoI inactive, MazF activator inactive, CCHFV vOTU inh inactive, PrPC confirm 32.3 and LD9 cytotox 49.4.
Screening O=c1nc(N/N=C/c2ccccn2)cn[nH]1 returned Vc quorum ag inactive, PrPC TRFRET 24.9, VHR inh abs inactive, Y pestis TopoI inactive, MazF activator inactive, CCHFV vOTU inh inactive, PrPC confirm inactive and LD9 cytotox 9.5.
`NC(=S)NN=Cc1nccc2c(C(F)(F)C(F)(F)C(F)(F)F)cccc12` gave Vc quorum ag inactive, PrPC TRFRET 28.0, Y pestis TopoI inactive, MazF activator inactive, CCHFV vOTU inh inactive, PrPC confirm 29.4 and LD9 cytotox 60.3.
For O=C(O)c1ccccc1C(=O)c1cccc2c(Br)cccc12 the results were Vc quorum ag inactive, PrPC TRFRET 59.8, Y pestis TopoI inactive, MazF activator inactive, CCHFV vOTU inh inactive, PrPC confirm 91.1 and LD9 cytotox inactive.
For O=S(=O)(Nc1ccccc1)c1ccc(-c2cnc(C3CC3)o2)cc1 the results were Vc quorum ag inactive, PrPC TRFRET inactive, VHR inh abs inactive, Y pestis TopoI inactive, MazF activator inactive and CCHFV vOTU inh inactive.
Screening Cc1cc(SCC(=O)NC2CCCC2)nc2ccccc12 returned Vc quorum ag inactive, PrPC TRFRET 27.9, VHR inh abs inactive, Y pestis TopoI inactive, MazF activator inactive, CCHFV vOTU inh inactive, PrPC confirm 39.2 and LD9 cytotox inactive.
For COc1ccc(C(=O)N2CCCC(CCC(=O)NCc3ccccc3F)C2)c(OC)n1 (centres undefined) the results were Vc quorum ag inactive, PrPC TRFRET inactive, VHR inh abs inactive, Y pestis TopoI inactive, MazF activator inactive and CCHFV vOTU inh inactive.
Screening O=C(Nc1ccc(Cn2cccn2)cc1)c1ccc(COc2cccc(Br)c2)cc1 returned Vc quorum ag inactive, PrPC TRFRET 28.2, VHR inh abs inactive, Y pestis TopoI inactive, MazF activator inactive, CCHFV vOTU inh inactive, PrPC confirm 25.6 and LD9 cytotox inactive.
